Assay results as given in the supplement of paper PMC10338343.
± gives the standard deviation.

What was measured:
[1] = tested on: MILI (PIWIL2) piRISC loaded with piRNA #1 (26 nt); experiment: pre-steady-state target cleavage rate (min^-1); guide: piRNA #1 5'p-UGAGGUAGUAGGUUGUAUAGUAUCCA; higher = faster piRNA-guided slicing of the target; conditions: auxiliary factor: 500 nM mouse GTSF1;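 note: 1 nM active piRISC with 0.1 nM target library at 33 °C single turnover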
Method in brief: (§1)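 The pre-steady-state cleavage rate was derived from a burst-and-steady-state fit of Cleave-'n-Seq data. For these assays, 1 nM active affinity-purified piRISC loaded with a single synthetic guide was mixed with […] a transcribed, DNA-blocked target RNA library in HEPES–potassium acetate buffer at 33 °C, with or without 500 nM GTSF1 partner protein, for 0–8 or 0–960 min. Sequencing counts of uncleaved targets were normalised to depth and to weakly complementary targets, and k3 was capped at 0.0001 min^-1 after three trials were pooled.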

[2] = tested on: EfPiwi piRISC loaded with piRNA #1 (26 nt); experiment: pre-steady-state target cleavage rate (min^-1); auxiliary factor: 500 nM Ephydatia muelleri Gtsf1; guide: piRNA #1 5'p-UGAGGUAGUAGGUUGUAUAGUAUCCA; MIWI and MILI are mouse PIWI proteins and EfPiwi is from a freshwater sponge; tags in brackets are library labels; higher = faster piRNA-guided slicing of the target
Method in brief: as §1

| Sequence | pre-steady-state target cleavage rate [1] | pre-steady-state target cleavage rate [2] |
| --- | --- | --- |
| GGAGUGGAUUGUAUACAACCUACUACCUCA | 0.151 ± 0.0098 | 0.00594 ± 0.0037 |
| GGAGAGGAUACUAUACAACCAACUACCUCA | 0.00747 ± 0.0023 | 0.00561 ± 0.002 |
| GGAGACCAUACUAUACAACGUAGUACCUCA | 0.0119 ± 0.0033 | 0.00264 ± 0.0023 |
| GGAGACCAUACUAUUCAACCUACUACCUGA | 0.114 ± 0.018 | 0.00313 ± 0.0026 |
| GGAGACGUUACUAUAGAACCUACUACCUCA | 0.154 ± 0.014 | 0.0026 ± 0.0023 |
| GGAGAGGAUACUUUACAACCUACUAGCUCA | 0.0731 ± 0.013 | 0.00183 ± 0.0016 |
| GGAGUGGAUACUGUACAACCUACUACCUCA | 0.178 ± 0.0077 | 0.109 ± 0.039 |
| GGAGACCAUACUAUACAUCCUACUAGCUCA | 0.152 ± 0.024 | 0.00265 ± 0.0024 |
| GGAGACGAUACUAUACAACCUACUACAUCA | 0.0978 ± 0.015 | 0.0059 ± 0.0024 |
| GGAGACCUUACUAUACAACGUACUACCUGA | 0.0102 ± 0.0027 | 0.00475 ± 0.0042 |
| GGAGAGGAUUACUAUACAACCUACUACCUCA | 0.132 ± 0.0095 | 0.0829 ± 0.03 |
| GGAGUGGAUACUAAACAACCUACUACCUCA | 0.168 ± 0.0092 | 0.00791 ± 0.0037 |
| GGAGACGAUACUUAACAACCUACUACCUCA | 0.134 ± 0.013 | 0.00683 ± 0.0038 |
| GGAGAGGAUACUAUACAACCUACUACCCA | 0.0505 ± 0.014 | 0.0052 ± 0.0025 |
| GGAGAGGUUACUAUACAACCAACUACCUCA | 0.00725 ± 0.0016 | 0.00401 ± 0.002 |
| GGAGUGGAUACUAUACAUCCUUCUACCUCA | 0.0293 ± 0.0033 | 0.00476 ± 0.0022 |
| GGAGACCUUACUAUACAACCUACUACCUCC [g2:g22:cont:t1C] | 0.172 ± 0.017 | 0.0065 ± 0.0027 |
| GGAGACCUAACUAUACAACCUACUACUUCA | 0.084 ± 0.02 | 0.00438 ± 0.0028 |
| GGAGACCUAACUAUACAACCUACCACCUCA | 0.0488 ± 0.014 | 0.00588 ± 0.0042 |
| GGAGAGGAAACUAUACAACCUACUAGCUCA | 0.0535 ± 0.019 | 0.00276 ± 0.0019 |
| GGAGACGAUACUAUACAACCUACAUACCUCA | 0.153 ± 0.016 | 0.00413 ± 0.0021 |
| GGAGACGAUACUAUACAACAUACUACCUCA | 0.0988 ± 0.0095 | 0.00522 ± 0.0024 |
| GGAGACGAUACUAUACAUCCUACUAGCUCA | 0.173 ± 0.027 | 0.00336 ± 0.0019 |
| GGAGACCUUACUAUACAACCUACUACCUGCA | 0.167 ± 0.019 | 0.00419 ± 0.0031 |
| GGAGUGGAUACUAUACAACCUACUACCGUCA | 0.0282 ± 0.006 | 0.00748 ± 0.0027 |
| GGAGACGUUUCUAUACAACCUACUACCUCA | 0.105 ± 0.013 | 0.0117 ± 0.0062 |
| GGAGACCAUUCUAUACAACGUACUACCUCA | 0.0141 ± 0.0029 | 0.00402 ± 0.0025 |
| GGAGAGGAUACUACUACAACCUACUACCUCA | 0.15 ± 0.016 | 0.00619 ± 0.0042 |
| GGAGUGGAUACUAUACAACCUACGACCUCA | 0.0834 ± 0.0092 | 0.00416 ± 0.0017 |
| GGAGACCAUACUAUACAACCUACUACCGCA | 0.203 ± 0.025 | 0.00689 ± 0.0023 |
